Assay outcomes deposited in PubChem BioAssay by National Center for Advancing Translational Sciences (NCATS).
ELG1 genotox: qHTS screen for small molecules that induce genotoxicity in human embryonic kidney (HEK293T) cells expressing luciferase-tagged ELG1 | Potency, µM (doses to about 46 µM), for the others: top-dose activity change, positive = activation, actives largely listed as activators | AID 504466, 2011 | HEK293T ELG1-luciferase reporter, luminescence, 16 h | 330,000 compounds, 1.3% hits; also: % of control where 0% means no effect; nearly all actives have a fitted effect of over 60% in size
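Reporter readout depends on ELG1 protein level, which increases with genetic stress. After 16 hr compound exposure at 37 °C, luciferase activity was quantified using ONE-Glo.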
SMN2 splice up: qHTS Assay for Enhancers of SMN2 Splice Variant Expression. HEK293 SMN2-luciferase splicing reporter, luminescence, 30-36 h. Potency, µM (highest dose often 46.1 µM), without a hit: at the highest dose activity change, positive = activation, hits mostly activators. 210,000 compounds, 2.8% hits; also: % of control where 0% means no effect; nearly all actives have a fitted effect of over 55% in size
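qHTS luciferase splicing reporter: luminescence rises when SMN2 exon 7 is included in transfected HEK293 cells. Compound exposure lasted 30-36 h at 37C, with 4.5 mM final sodium butyrate as control, followed by a ONE-Glo read.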
ELG1 repair inh: qHTS screen for small molecules that inhibit ELG1-dependent DNA repair in human embryonic kidney (HEK293T) cells expressing luciferase-tagged ELG1 | AID 504467, 2011 | HEK293T ELG1-luciferase reporter, luminescence, 16 h; DNA damage induced by 5-fluorouridine | 330,000 compounds, 2.3% hits | Potency, µM (series often up to 46.1 µM), without a hit: at the top dose activity change, negative = inhibition, most hits filed as inhibitors; also: % is scaled to controls: 0 for no effect and ±100 for the full control effect; nearly all actives have a fitted effect of over 55% in size
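Overnight (16 hr) co-exposure of 2,000 cells/well to 5-fluorouridine and compound at 37 °C preceded detection. Luciferase was quantified via ONE-Glo luminescence; loss of signal denotes inhibition.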
FLuc counter: qHTS profiling assay for firefly luciferase inhibitor/activator using purifed enzyme and Km concentrations of substrates (counterscreen for miR-21 project). Luciferin 4-monooxygenase (Photinus pyralis), P08659. purified FLuc, Km substrates, luminescence inhibition. Potency, µM (titrated, usually from 57.5 µM), without a hit: at the highest dose activity change, negative = inhibition, most hits filed as inhibitors. 360,000 compounds, 6.9% hits. AID 588342, 2011;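 also: plate controls were vehicle for no effect and reference inhibitor for full effect; nearly all actives have a fitted effect of over 55% in size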
Target sequence (P08659 whole entry, looked up): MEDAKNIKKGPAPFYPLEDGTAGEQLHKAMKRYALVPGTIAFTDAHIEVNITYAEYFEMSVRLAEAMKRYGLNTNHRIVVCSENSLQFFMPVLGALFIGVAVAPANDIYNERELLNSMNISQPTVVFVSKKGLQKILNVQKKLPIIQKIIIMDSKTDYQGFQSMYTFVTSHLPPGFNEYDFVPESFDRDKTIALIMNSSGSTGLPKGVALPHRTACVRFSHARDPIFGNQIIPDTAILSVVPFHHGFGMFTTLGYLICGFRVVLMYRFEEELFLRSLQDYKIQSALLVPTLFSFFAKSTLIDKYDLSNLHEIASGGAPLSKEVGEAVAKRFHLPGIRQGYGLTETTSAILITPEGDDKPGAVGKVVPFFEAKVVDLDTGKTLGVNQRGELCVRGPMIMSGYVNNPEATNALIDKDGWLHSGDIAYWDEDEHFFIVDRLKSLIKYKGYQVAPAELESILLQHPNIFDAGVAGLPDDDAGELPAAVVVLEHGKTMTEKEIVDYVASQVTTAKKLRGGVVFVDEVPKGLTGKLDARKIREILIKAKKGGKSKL
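Purified P. pyralis luciferase, 10 nM final, with Km-level 10 uM D-luciferin and 10 uM ATP in 50 mM Tris acetate pH 7.5, 10 mM Mg acetate, 0.01% Tween-20, 0.05% BSA; 6-point qHTS titration about 60 µM downward; luminescence read.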
NPC1 prom act: qHTS Assay for NPC1 Promoter Activators | 320,000 compounds, 2.4% hits | Potency, µM (doses to about 9.22 µM), inactives show at the top dose activation, actives largely listed as activators | Huh7 NPC1 promoter luciferase reporter, 24 h | AID 485313, 2010; also: % of control where 0% means no effect; nearly all actives have a fitted effect of over 60% in size
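Huh7 reporter cells (NPC1 promoter driving luciferase) are dosed with compound for 24 h at 37 °C, 5% CO2; luciferase detection reagent is then added and luminescence measured after 10 min at ambient temperature.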
Rab9 prom act: qHTS Assay for Rab9 Promoter Activators. Huh7 Rab9 promoter-luciferase reporter, luminescence, 24 h. Potency, µM (highest dose often 9.22 µM), inactives show top-dose activation, negative = inhibition, actives largely listed as activators. 320,000 compounds, 2.8% hits. AID 485297, 2010; also: % of control where 0% means no effect; nearly all actives have a fitted effect of over 60% in size
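Measured in stably transfected Huh7 cells bearing a Rab9 promoter–luciferase construct: 24 h compound treatment at 37 °C, followed by luminescence detection.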
Numbers without * were called inactive; ? = inconclusive; nt = no result given. In the library only some 9.4% were active in any assay of this set; here they are far more common. Calls follow the shape of the dose curve; as a rule, active = well fitted curve in the direction sought with a large enough effect; inconclusive = small, poorly fitted or top-dose-only effect, or another doubt; inactive = no such curve, though single readings can be large; an effect the other way counts as inactive or inconclusive. Potency is read from the fitted curve at half-maximal effect.

SMILES	ELG1 genotox	SMN2 splice up	ELG1 repair inh	FLuc counter	NPC1 prom act	Rab9 prom act
O=C1c2ccccc2C(Cc2ccnc(F)c2)(Cc2ccnc(F)c2)c2ccccc21	nt	-3%	nt	nt	nt	nt
CCCOc1ccc(/C=N/Nc2ccccc2[N+](=O)[O-])c(O)c1	?	-95%	?	0.11µM*	?	?
C/C(=N\OC(=O)c1ccc(Br)cc1)c1ccccn1	2%	0%	0%	0.54µM*	-1%	-8%
COc1ccc(-n2c(=S)[nH]c3sc4c(c3c2=O)CCN(C)C4)cc1	0%	nt	0%	-3%	-4%	0%
O=C(COCc1cc(-c2ccc3c(c2)OCO3)on1)Nc1cccnc1	2%	nt	?	21µM*	-5%	-1%
Clc1ccccc1-c1nnc(-c2cccnc2)o1	23µM*	nt	?	15µM*	4µM*	?
COc1cc(C(=O)N2CCN(c3ccccn3)CC2)cc(OC)c1OC	8%	nt	17%	11%	-3%	4%
CN(C)CCSc1nnc(-c2ccccc2)o1	13µM*	10µM*	?	?	24%	30%
CCOc1ccc(/C=C/c2nc(C#N)c(NC(C)c3ccccc3)o2)cc1 (configuration not stated)	nt	-1%	nt	-1%	nt	nt
CCc1cc2c(=O)n(-c3ccccc3)cnc2s1	7%	7%	?	-10%	-3%	6%
CCC(=O)Nc1cc(NC(=O)CSc2ncc(-c3ccc(F)cc3)n2Cc2ccco2)ccc1C	18µM*	16%	?	12µM*	2.8µM*	?
CCCCc1ccc(-n2nc3cc(Cl)c(NC(=O)c4ccc(OC)cc4)cc3n2)cc1	nt	-1%	nt	-3%	nt	nt
O=C(/C=C/c1ccccc1Cl)Nc1cccc(S(=O)(=O)NC2=NCCCCC2)c1	5%	14µM*	21%	1.2µM*	?	?
COc1cc(Cl)nn(-c2ccccc2)c1=O	0%	-25%	9%	-2%	2%	-3%
CC(C)(C)c1ccc(C(=O)O/N=C(\N)c2ccccn2)cc1	-5%	nt	?	0.24µM*	-25%	-24%
CC(=O)c1sc(NC(=O)c2ccc(F)c(S(=O)(=O)N3CCOCC3)c2)nc1C	0%	nt	23%	19µM*	-1%	0%
Cc1ccc(NC(=O)Cn2cnc3sc(C)c(S(=O)(=O)N4CCN(c5ncccn5)CC4)c3c2=O)cc1F	nt	-1%	nt	-1%	nt	nt
Cc1ccc(/C=N/Nc2ccccn2)s1	?	nt	?	11µM*	?	?
O=C(c1ccsc1)N1CCCC(N2CCOCC2)C1 (configuration not stated)	5%	nt	10%	2%	19%	1%
O=C(O)c1ccccc1CSc1nnc2c(n1)[nH]c1ccccc12	0%	nt	8%	21µM*	15%	-4%
COCCNc1ncnc2c1[nH]c1ccccc12	-13%	nt	15µM*	-13%	2%	-2%
CC(C)CNC(=O)c1cc(-c2ccc3c(c2)OCO3)on1	?	nt	?	1.9µM*	0.56µM*	0.5µM*
CN1CCN(CCCNC(=O)Cn2c(-c3cccs3)cc3cc(Cl)ccc32)CC1	nt	nt	nt	-1%	nt	nt
Cc1ccn2c(Nc3ccc(C(C)C)cc3)c(-c3cccs3)nc2c1	nt	5%	nt	?	nt	nt
Cc1cc(C(=O)CN2CC(C)OC(C)C2)c(C)n1-c1ccccc1 (configuration not stated)	21µM*	?	?	?	?	?
O=C(N/N=C/c1cccnc1)c1ccc(NC(=O)c2ccc(Cl)cc2)cc1	-6%	nt	-4%	-3%	1%	-1%
